TGFb inhibitor: blocks TGF-b signaling; Potency, µM (top dose mostly 46.1 µM), actives largely listed as inhibitors; AID 588855; HepG2 CAGA-GFP TGF-b/SMAD3 reporter, GFP fluorescence, 18 h; TGF-beta stimulated, 500 pg/mL final; hit rate 1.2% among 410,000; also: nearly all actives have a fitted effect of over 65% in size
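Read-out: total well GFP (ex488/em500-530) summed from mean per-cell fluorescence. Cells: HEPG2 CAGA-GFP, 1% FBS DMEM, 18 h at 37 degrees C with 500 pg/mL final TGF-beta. Unstimulated wells served as the full-inhibition control; stimulated DMSO wells = 0%.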
HepG2 viability: counter-screen for TGF-b inhibitors: cytotoxicity in HepG2 cells. hit rate 0.76% among 410,000. Potency, µM (highest dose often 46.1 µM), hits mostly cytotoxic. HepG2 CAGA-GFP viability, ATP luminescence, 18 h
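HepG2 CAGA-GFP cells (1000/well, DMEM with 1% FBS) received compound, then TGF-beta at 500 pg/mL final, and were incubated 18 hours at 37 degrees C. Viability was read by CellTiter-Glo luminescence. Media-only wells were set as complete cell-killing and DMSO as no toxicity.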
KB-3-1 cytotox: KB-3-1 parental cell cytotoxicity; KB-3-1 viability, CellTiter-Glo ATP luminescence, 72 h; Potency, µM (series often up to 46.1 µM), most hits filed as cytotoxic; hit rate 1.4% among 400,000; also: nearly all actives have a fitted effect of over 60% in size
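Viability of parental KB-3-1 cells, measured by CellTiter-Glo luminescence, followed a 72 h incubation at 37 °C with pinned compounds in phenol-red-free DMEM containing 10% FBS.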
KB-V1 MDR tox: kills drug-selected multidrug resistant KB-V1 cells; Potency, µM (highest dose often 46.1 µM), hits mostly cytotoxic; hit rate 3.4% among 400,000; KB-V1 MDR cells viability, CellTiter-Glo, 72 h; also: nearly all actives have a fitted effect of over 60% in size
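Cytotoxicity toward P-gp-expressing KB-V1 cells was determined as loss of CellTiter-Glo luminescence after 72 h at 37 degrees C. Compounds were tested in quantitative HTS format across a concentration range, with curves fitted to normalized data.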
HT1080NT lethal: kills 2HG-producing HT-1080-NT fibrosarcoma cells; HT-1080-NT fibrosarcoma viability, CellTiter-Glo ATP luminescence, 48 h; Potency, µM (series often up to 46.1 µM), most hits filed as cytotoxic; hit rate 1.6% among 360,000; AID 686970;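 also: NT is the 2HG producing partner of a matched IDH1 knockdown line; nearly all actives have a fitted effect of over 55% in size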
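Read-out is CellTiter-Glo luminescence after 10 minutes at room temperature, following 48 hours' compound treatment of HT-1080-NT cells (750 cells/well, RPMI, 5% FBS, 37 degrees C).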
HT1080 IDH1KD tx: kills HT-1080 cells with IDH1 knockdown | HT-1080 IDH1 knockdown viability, ATP luminescence, 48 h | Potency, µM (series often up to 46.1 µM), most hits filed as cytotoxic | hit rate 2% among 360,000 | AID 686971
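Cytotoxicity counter-line: IDH1KD HT-1080, 48 h, CellTiter-Glo. Curves classed by r2, magnitude and activity.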
Hits are given with their value; n = inactive; u = inconclusive; x = no result given. Only some compounds are listed: those with a hit (about 6.6% of all), similar ones and a draw of the others. Calls follow the shape of the dose curve; as a rule, active = well fitted curve in the direction sought with a large enough effect; inconclusive = small, poorly fitted or top-dose-only effect, or another doubt; inactive = no such curve, though single readings can be large; an effect the other way counts as inactive or inconclusive.

SMILES | TGFb inhibitor | HepG2 viability | KB-3-1 cytotox | KB-V1 MDR tox | HT1080NT lethal | HT1080 IDH1KD tx
CCn1cc(CNCc2cn(C)nc2-c2ccc(C3CCCCC3)cc2)cn1 | u | n | n | u | 15µM | 21µM
O=C(Cc1ccc(Br)cc1)NC1CCN(Cc2ccccc2)CC1 | n | n | u | 18µM | n | n
O=C(Nc1ccc(C(=O)N2CCN(c3ccccc3)CC2)cc1)c1nsc2ccccc12 | n | n | x | x | x | x
COc1ccc(OC)c(NC(=O)Cc2coc3cc(C)cc(C)c23)c1 | n | n | n | 16.4µM | n | n
CC(=O)Nc1ccc(-c2nc3cc(Cl)ccc3o2)cc1 | 11µM | n | n | n | n | n
C=CCc1cccc(/C=N/NC(=O)C[n+]2ccccc2)c1O | n | n | u | n | u | u
COc1cc(OC)c(OC)cc1/C=C/c1ccc2ccccc2[n+]1C | n | n | 13µM | n | x | x
O=C(Nc1ccc(Br)cc1)c1cc(S(=O)(=O)N2CCc3ccccc32)ccc1F | n | n | n | n | x | x
CCOc1ccc(NC(=O)N2CCN(Cc3ccc4c(c3)OCO4)CC2)cc1 | n | n | n | n | n | n
CCN(CC)c1cc2c(cc1F)c(=O)c(S(=O)(=O)c1ccccc1)cn2Cc1ccccc1 | n | n | n | u | x | x
Cc1ccc(NC(=S)/C(C#N)=C2/Nc3ccccc3S2)cc1 | 20µM | n | u | n | u | n
COc1ccc(Br)c2c1-c1nc(NC(=O)c3ccccc3SC)sc1C2 | u | n | x | x | x | x
COc1ccc(OC)c(/C=C/c2ccnc3ccccc23)c1 | u | n | u | 5.2µM | u | u
CN(CCO)C1=NS(=O)(=O)c2cc([N+](=O)[O-])ccc21 | n | n | n | n | n | n
COc1ccccc1-c1nnc2sc(-c3cc4ccccc4o3)nn12 | n | n | 0.52µM | u | u | 1.5µM
O=C(O/N=C\c1ccc(N2CCCCC2)c([N+](=O)[O-])c1)c1cccc(C(F)(F)F)c1 | n | n | u | u | n | n
CN(C)S(=O)(=O)Oc1cccc(C(=O)Nc2ccc(Cl)cc2)c1 | u | n | 9.2µM | n | n | u
Cc1csc(NC(=O)c2ccc(Cn3nc(C)c(Br)c3C)o2)n1 | u | n | u | 2.59µM | u | n
OC[C@@H]1CN(Cc2ccc(-c3ccccc3)cc2)C[C@H](n2cnc3c(NCc4ccco4)ncnc32)O1 | u | n | u | u | 21µM | 18µM
O=[N+]([O-])c1ccc(N2CCCC2)cc1NC1CC1 | u | n | n | 21µM | n | n
O=C(Cn1cnc2c(NCc3ccccc3)ncnc21)NCc1ccc2c(c1)OCO2 | n | n | n | n | u | n
CC(=O)c1cccc(CN2CCC(C(=O)Nc3ccc(Oc4cccnc4)cc3)CC2)c1 | n | n | n | u | n | u
Cc1ccc(CNC(=O)CN2C(=O)CCn3nc(-c4ccccc4)cc32)cc1 | n | n | n | n | x | x
O=C(Nc1ccc(F)cc1)C(CCc1ccccc1)N1CCN(c2ccncc2)CC1 (stereo not given) | x | x | n | n | 21µM | u
O=C(NC(=S)N1CCN(Cc2ccc3c(c2)OCO3)CC1)c1ccc(Cl)cc1 | n | n | n | n | n | n
SMILES | TGFb inhibitor | HepG2 viability | KB-3-1 cytotox | KB-V1 MDR tox | HT1080NT lethal | HT1080 IDH1KD tx
CCCCOc1ccc(C(=O)NCCc2csc(-c3cccc(F)c3)n2)cc1 | n | n | n | n | x | x
Cc1noc(C)c1COc1cccc(C(=O)OC(C)C(=O)Nc2ccc3c(c2)OCO3)c1 (stereo not given) | n | n | n | u | 10µM | 5µM
Cc1ccc(NC(=O)c2cc3c(=O)[nH]c4ccccc4c3n2C)cc1F | n | n | n | u | x | x
CC(=O)c1ccc(N2CCN(C(=O)c3cn(C)c(=O)c4c3c3ccccc3n4C)CC2)cc1 | n | n | n | n | x | x
COc1ccc(-c2[nH]ncc2CN2CCN(c3ccc(F)cc3)CC2)cc1 | u | n | n | u | n | n
CCN(CC)CCNC(=O)CCc1c(C)nc2c(c(C)nn2-c2ccc(C)c(C)c2)c1C | u | n | u | n | u | 26µM
CCC(=O)N1CCc2cc(S(=O)(=O)NC(C(=O)NCc3ccc(OC)cc3)C(C)C)ccc21 (stereo not given) | n | n | n | n | x | x
Cc1ccc(-c2nc(NC(=O)CSc3nc(C)nc4sc5c(c34)CCCC5)ns2)cc1 | n | n | x | x | x | x
CCC1CN(C(=O)N2CCC(C(=O)NCCN(CC)CC)CC2)c2ccccc2O1 (stereo not given) | n | n | x | x | x | x
CC(C)Oc1ccc(CCN=C(N)N=C(N)N)cc1Cl | n | n | u | n | n | 23.1µM
Cc1ccc(CNC(=O)CCS(=O)(=O)c2cc3c4c(c2)CCN4C(=O)CC3)cc1 | u | n | n | n | x | x
COc1ccc(NC(=O)C2CC2(Cl)Cl)cc1S(=O)(=O)N1CCCCC1 (stereo not given) | n | n | n | n | n | n
CCc1ccc(CN(Cc2ccco2)c2cnc(S(C)(=O)=O)nc2C(=O)Nc2c(C)cccc2C)cc1 | u | n | n | n | x | x
COc1ccc(C2=NOC(C(=O)Nc3cc(Br)ccc3O)C2)cc1OC (stereo not given) | u | n | n | u | n | u
CCOc1ccc(CCNC(=O)c2ccc3c(c2)N(Cc2ccccc2F)C(=O)c2ccccc2S3=O)cc1OCC (stereo not given) | n | n | n | n | x | x
CO/N=C/C(=N\Nc1ccc(OC)cc1)C(=O)c1ccc(OC)cc1 | n | n | u | 11.6µM | n | n
COc1cc(-c2cc(NC(C)=O)c3ncc(-c4ccc(F)cc4)n3c2)cc(OC)c1OC | n | n | n | 16µM | n | u
Cc1cc(OCCn2cc(C(=O)c3ccco3)c3ccccc32)ccc1Cl | n | n | n | n | x | x
COc1ccccc1N(CC(=O)N/N=C(\C)c1cccc(Br)c1)S(C)(=O)=O | n | n | n | 20.6µM | n | n
COc1cc(C2C(C(=O)OCC(C)C)=C(C)N=C3SCCC(=O)N32)ccc1OCc1ccccc1 (stereo not given) | n | n | n | u | x | x
CN(C)c1cc[n+](CC(=O)Nc2ccc(Oc3ccccc3)cc2)cc1 | n | n | 16µM | u | u | u
CCCc1cc(=O)[nH]c(SCC(=O)Nc2cc(S(=O)(=O)N3CCCCC3)ccc2C)n1 | u | 16µM | u | n | 10µM | 15µM
Nc1ccc(C(=O)OCC(=O)N2CCc3ccccc3C2)cc1[N+](=O)[O-] | n | n | n | n | n | n
c1ccc(-c2c[n+]3c(n2-c2ccccc2)SCC3)cc1 | n | n | 3.26µM | u | n | u
c1ccc(CCc2cccnc2)cc1 | n | n | u | u | n | n
CCOC(=O)C(C)Oc1cccc2c(=O)n(CC(=O)NCc3ccccc3)ccc12 (stereo not given) | u | n | 1.16µM | 2.06µM | 0.517µM | 0.517µM
CC(=O)Oc1ccc(N2C(=O)C3C(C2=O)C(C(=O)c2ccc(Cl)cc2)N2CCCC32)cc1 (stereo not given) | u | n | 18µM | u | u | 23µM
Cc1cccc(N2CCN(C(=O)Cn3cccc3C(=O)c3ccccc3)CC2)c1C | n | n | u | 16.4µM | n | n
